# Laboratory results reported in paper PMC7862700, “An all-to-all approach to the identification of sequence-specific readers for epigenetic DNA modifications on cytosine”.
# Key:
# Assay in all cases: DAPPL (digital affinity profiling via proximity ligation, sequencing); 10 mM Tris-HCl pH 7.5, 50 mM NaCl, 1 mM DTT, 4% glycerol, room temperature, 30 min; GST-TFs on glutathione beads, 16-mer random dsDNA library, 0.1% formaldehyde crosslink after washing; high values mean tight binding
# FEV = target: T1, FEV (Homo sapiens, UniProt Q99581 1-238); conditions: protein: recombinant; tags: N-terminal GST; dsDNA, one strand shown
# T1 sequence: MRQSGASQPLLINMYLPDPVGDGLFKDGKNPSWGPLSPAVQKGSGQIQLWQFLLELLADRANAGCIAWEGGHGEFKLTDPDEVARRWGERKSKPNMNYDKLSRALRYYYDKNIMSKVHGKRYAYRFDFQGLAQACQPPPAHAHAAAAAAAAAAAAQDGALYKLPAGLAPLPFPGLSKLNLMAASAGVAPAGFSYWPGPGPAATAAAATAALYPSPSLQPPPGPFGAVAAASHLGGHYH
# Method in brief: (§1)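 Binding signal is given per hexamer as its read frequency for a factor divided by its frequency in the tag-only sample. GST-fused human transcription factors were expressed in yeast, captured on glutathione beads, barcoded with DNA and pooled with that sample, then incubated with 200 nmole of a 16-mer random double-stranded DNA library in Tris/NaCl/DTT/glycerol buffer for 30 min at room temperature. The pools were then washed, crosslinked, proximity-ligated, amplified by PCR and sequenced on an Illumina NextSeq500.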
# ETV5 = ETV5 (Homo sapiens, UniProt P41161 1-510); conditions: protein: recombinant; tags: N-terminal GST; dsDNA, one strand shown
# Chain of ETV5 (P41161 whole entry): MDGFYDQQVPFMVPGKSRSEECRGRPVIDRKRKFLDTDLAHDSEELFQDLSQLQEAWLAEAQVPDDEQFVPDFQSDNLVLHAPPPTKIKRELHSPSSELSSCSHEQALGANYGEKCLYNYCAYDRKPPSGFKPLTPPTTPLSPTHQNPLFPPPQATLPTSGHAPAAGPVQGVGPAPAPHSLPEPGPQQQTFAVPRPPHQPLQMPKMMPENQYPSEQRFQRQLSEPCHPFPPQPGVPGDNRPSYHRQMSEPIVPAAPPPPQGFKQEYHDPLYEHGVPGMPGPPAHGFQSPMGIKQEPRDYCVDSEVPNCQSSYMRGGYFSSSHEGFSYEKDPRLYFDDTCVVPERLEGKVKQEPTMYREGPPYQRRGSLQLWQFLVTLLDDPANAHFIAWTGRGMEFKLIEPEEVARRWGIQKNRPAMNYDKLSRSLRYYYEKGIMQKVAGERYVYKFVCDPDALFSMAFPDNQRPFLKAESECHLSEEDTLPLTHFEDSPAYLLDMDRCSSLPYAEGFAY
# Method in brief: as §1
# HSF1 = HSF1 (Homo sapiens, UniProt Q00613 1-529); conditions: protein: recombinant; tags: N-terminal GST; chain copies: 3; dsDNA, one strand shown
# Chain of HSF1 (Q00613 whole entry): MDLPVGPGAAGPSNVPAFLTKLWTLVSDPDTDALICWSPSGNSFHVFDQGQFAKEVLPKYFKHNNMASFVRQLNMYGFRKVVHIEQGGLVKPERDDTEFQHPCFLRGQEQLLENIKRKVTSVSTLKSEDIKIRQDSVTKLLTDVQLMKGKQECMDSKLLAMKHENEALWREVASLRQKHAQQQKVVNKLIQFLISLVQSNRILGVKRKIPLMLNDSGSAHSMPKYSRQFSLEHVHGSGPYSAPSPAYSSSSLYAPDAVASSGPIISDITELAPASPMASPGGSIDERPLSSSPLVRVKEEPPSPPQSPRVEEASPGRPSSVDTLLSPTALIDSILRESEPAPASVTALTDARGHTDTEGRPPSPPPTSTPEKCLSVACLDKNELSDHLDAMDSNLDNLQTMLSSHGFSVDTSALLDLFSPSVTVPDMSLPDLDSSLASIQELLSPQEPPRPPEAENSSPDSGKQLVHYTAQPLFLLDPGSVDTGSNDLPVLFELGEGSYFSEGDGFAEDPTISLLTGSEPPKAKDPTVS
# Method in brief: as §1
# SPIC = target: T2, SPIC (Homo sapiens, UniProt Q8N5J4 1-248); conditions: protein: recombinant; tags: N-terminal GST; dsDNA, one strand shown
# T2 sequence: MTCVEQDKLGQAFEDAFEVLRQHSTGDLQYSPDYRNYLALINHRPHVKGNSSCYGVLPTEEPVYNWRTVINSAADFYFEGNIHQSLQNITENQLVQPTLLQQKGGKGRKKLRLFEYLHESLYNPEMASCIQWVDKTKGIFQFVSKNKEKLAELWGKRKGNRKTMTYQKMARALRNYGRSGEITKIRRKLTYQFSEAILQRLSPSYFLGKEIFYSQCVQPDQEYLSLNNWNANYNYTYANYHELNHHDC
# Method in brief: as §1
# ELF4 = ELF4 (Homo sapiens, UniProt Q99607 1-663); conditions: protein: recombinant; tags: N-terminal GST; dsDNA, one strand shown
# Chain of ELF4 (Q99607 whole entry): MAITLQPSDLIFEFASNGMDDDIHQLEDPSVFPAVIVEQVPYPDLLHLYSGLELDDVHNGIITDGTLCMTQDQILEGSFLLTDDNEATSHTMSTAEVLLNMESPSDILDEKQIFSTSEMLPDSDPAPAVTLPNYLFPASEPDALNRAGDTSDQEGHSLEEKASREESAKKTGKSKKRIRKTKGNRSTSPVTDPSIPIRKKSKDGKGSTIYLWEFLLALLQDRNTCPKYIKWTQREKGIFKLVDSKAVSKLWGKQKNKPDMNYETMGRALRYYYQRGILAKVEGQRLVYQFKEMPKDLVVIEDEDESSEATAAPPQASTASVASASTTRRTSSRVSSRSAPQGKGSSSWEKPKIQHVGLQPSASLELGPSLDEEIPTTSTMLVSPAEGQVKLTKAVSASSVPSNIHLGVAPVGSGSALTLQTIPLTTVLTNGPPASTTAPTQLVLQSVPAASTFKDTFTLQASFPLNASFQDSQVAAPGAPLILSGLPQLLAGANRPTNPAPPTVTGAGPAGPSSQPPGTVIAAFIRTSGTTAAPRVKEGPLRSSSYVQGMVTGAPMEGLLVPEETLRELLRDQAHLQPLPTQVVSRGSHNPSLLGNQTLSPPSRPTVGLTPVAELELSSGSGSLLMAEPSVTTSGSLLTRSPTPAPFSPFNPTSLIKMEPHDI
# Method in brief: as §1
# ELK4 = target: T3, ELK4 (Homo sapiens, UniProt P28324-2 1-405); conditions: protein: recombinant; tags: N-terminal GST; dsDNA, one strand shown
# T3 sequence: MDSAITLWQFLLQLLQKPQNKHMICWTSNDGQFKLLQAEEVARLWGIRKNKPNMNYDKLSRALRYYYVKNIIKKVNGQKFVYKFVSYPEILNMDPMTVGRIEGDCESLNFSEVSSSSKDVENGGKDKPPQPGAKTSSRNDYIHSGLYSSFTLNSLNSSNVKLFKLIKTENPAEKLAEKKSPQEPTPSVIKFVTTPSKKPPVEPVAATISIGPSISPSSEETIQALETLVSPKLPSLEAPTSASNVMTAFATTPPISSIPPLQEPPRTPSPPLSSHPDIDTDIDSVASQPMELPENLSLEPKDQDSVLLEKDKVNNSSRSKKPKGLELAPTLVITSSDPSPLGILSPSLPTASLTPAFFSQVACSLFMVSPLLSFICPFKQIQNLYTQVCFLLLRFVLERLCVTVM
# Method in brief: as §1
# ETV2 = target: T4, ETV2 (Homo sapiens, UniProt O00321 1-342); conditions: protein: recombinant; tags: N-terminal GST; dsDNA, one strand shown
# T4 sequence: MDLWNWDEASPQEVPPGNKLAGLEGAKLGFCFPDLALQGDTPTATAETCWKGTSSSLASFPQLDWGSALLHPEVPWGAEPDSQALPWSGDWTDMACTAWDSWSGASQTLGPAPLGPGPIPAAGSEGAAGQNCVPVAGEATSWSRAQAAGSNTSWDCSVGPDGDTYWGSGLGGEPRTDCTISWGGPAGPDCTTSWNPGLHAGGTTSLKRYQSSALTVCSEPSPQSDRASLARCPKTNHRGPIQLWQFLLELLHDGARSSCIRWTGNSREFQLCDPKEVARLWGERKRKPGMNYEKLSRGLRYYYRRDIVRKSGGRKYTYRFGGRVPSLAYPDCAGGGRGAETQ
# Method in brief: as §1
# ELF3 = target: T5, ELF3 (Homo sapiens, UniProt P78545 1-371); conditions: protein: recombinant; tags: N-terminal GST; dsDNA, one strand shown
# T5 sequence: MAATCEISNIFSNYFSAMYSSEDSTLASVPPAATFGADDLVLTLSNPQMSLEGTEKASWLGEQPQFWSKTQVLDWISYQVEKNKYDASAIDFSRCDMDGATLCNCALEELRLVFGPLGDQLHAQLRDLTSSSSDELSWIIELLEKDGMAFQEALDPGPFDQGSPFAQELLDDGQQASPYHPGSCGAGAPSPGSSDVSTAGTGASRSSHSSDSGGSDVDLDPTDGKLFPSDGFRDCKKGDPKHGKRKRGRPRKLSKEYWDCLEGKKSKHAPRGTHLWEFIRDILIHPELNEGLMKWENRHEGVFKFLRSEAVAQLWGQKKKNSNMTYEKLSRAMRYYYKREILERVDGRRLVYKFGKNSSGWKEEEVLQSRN
# Method in brief: as §1
# CRX = CRX (Homo sapiens, UniProt O43186 1-299); conditions: protein: recombinant; tags: N-terminal GST; dsDNA, one strand shown
# Chain of CRX (O43186 whole entry): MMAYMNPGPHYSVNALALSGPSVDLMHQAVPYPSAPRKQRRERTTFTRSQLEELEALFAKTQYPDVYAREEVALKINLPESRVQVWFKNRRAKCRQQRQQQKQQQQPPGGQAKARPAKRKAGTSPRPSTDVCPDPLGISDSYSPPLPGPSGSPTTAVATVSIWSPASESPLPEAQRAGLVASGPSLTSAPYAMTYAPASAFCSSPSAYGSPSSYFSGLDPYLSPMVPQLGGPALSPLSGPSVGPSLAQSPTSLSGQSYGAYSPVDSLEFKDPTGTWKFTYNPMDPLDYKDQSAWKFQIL
# Method in brief: as §1
sequence,measurement,setting,value
GAAAAT,binding signal,FEV,"1.07 fold enrichment (6-mer frequency, TF over GST control)"
same,binding signal,ETV5,"1.16 fold enrichment (6-mer frequency, TF over GST control)"
same,binding signal,HSF1,"1.49 fold enrichment (6-mer frequency, TF over GST control)"
same,binding signal,SPIC,"1.09 fold enrichment (6-mer frequency, TF over GST control)"
same,binding signal,ELF4,"1.14 fold enrichment (6-mer frequency, TF over GST control)"
same,binding signal,ELK4,"1.01 fold enrichment (6-mer frequency, TF over GST control)"
same,binding signal,ETV2,"1.17 fold enrichment (6-mer frequency, TF over GST control)"
same,binding signal,ELF3,"1.09 fold enrichment (6-mer frequency, TF over GST control)"
same,binding signal,CRX,"1.2 fold enrichment (6-mer frequency, TF over GST control)"
